PubChem BioAssay (NCI)
About 79,000 compounds went through this panel and 15% of them were active in at least one assay; those are over-represented in the sample as a whole. Unmarked numbers belong to inactive results. Activity calls are given as the source filed them. Cut-off read from the data, not from the text of the source: active = growth inhibition above about 70%; inactive = the rest.

Experiments:
[1] = NCI Yeast Anticancer Drug Screen. Data for the rad52 strain (AID 147);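 note: 0% = growth of vehicle-treated control cultures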; conditions: S. cerevisiae rad52 mutant growth inhibition, hits give high values
How it was run: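 The repair-mutant yeast strain was incubated with compounds, then growth was read and inhibition derived relative to vehicle.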

[2] = NCI Yeast Anticancer Drug Screen. Data for the wt1 strain (AID 149);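 note: 0% = growth of vehicle-treated wt1 cultures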; conditions: S. cerevisiae wt1 strain (SPY 50644) growth inhibition, hits give high values
How it was run: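 The wt1 strain was treated with compounds, and growth was compared with vehicle-treated cultures to give inhibition.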

[3] = NCI Yeast Anticancer Drug Screen. Data for the rad50EPP+ strain (AID 151);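 note: 0% = growth of vehicle-treated control cultures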; conditions: S. cerevisiae rad50 mutant strain, hits give high values
How it was run: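 Vehicle-normalised growth inhibition; rad50EPP+ yeast strain, altered in DNA damage repair, compound-treated.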

[4] = NCI Yeast Anticancer Drug Screen. Data for the mgt1 strain (AID 153); conditions: S. cerevisiae mgt1 mutant growth inhibition, hits give high values
How it was run: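 Vehicle-normalized growth inhibition is determined in mgt1 yeast, a strain selected for a defined alteration in DNA repair or cell cycle control.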

[5] = NCI Yeast Anticancer Drug Screen. Data for the rad50 strain (AID 155);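 note: 0% = growth of vehicle-only cultures of the same strain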; conditions: S. cerevisiae rad50 strain growth inhibition, hits give high values
How it was run: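 Cells are treated with compound, grown, and their growth is then scored against vehicle-only cultures of the same repair-deficient yeast strain.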

[6] = NCI Yeast Anticancer Drug Screen. Data for the mec2-1 strain (AID 157); conditions: S. cerevisiae mec2-1 strain, hits give high values
How it was run: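 Mutant yeast (mec2-1) grown with compound; growth inhibition relative to vehicle control reported.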

[7] = NCI Yeast Anticancer Drug Screen. Data for the rad14 strain (AID 159);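 note: 0% = growth of vehicle-treated control cultures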; conditions: S. cerevisiae rad14 strain growth inhibition, hits give high values
How it was run: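 Readout: yeast growth inhibition, referenced to vehicle-only cultures. Strain bears a defined alteration in DNA damage repair.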

[8] = NCI Yeast Anticancer Drug Screen. Data for the sgs1 mgt1 strain (AID 161);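 note: 0% = growth of cultures given vehicle only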; conditions: S. cerevisiae sgs1 mgt1 strain, hits give high values
How it was run: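 Yeast cells carrying a defined DNA-repair defect were exposed to test compounds. Growth inhibition was measured relative to vehicle-treated controls.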

[9] = NCI Yeast Anticancer Drug Screen. Data for the CLN2oe strain (AID 163);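 note: 0% = growth of vehicle-only control cultures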; conditions: S. cerevisiae CLN2oe strain, hits give high values
How it was run: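 Compounds are applied to yeast harbouring a defined cell-cycle control change; reduced growth compared with vehicle-treated controls gives the value.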

[10] = NCI Yeast Anticancer Drug Screen. Data for the cln2 rad14 strain (AID 165);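 note: 0% = growth equal to vehicle treated cultures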; conditions: S. cerevisiae cln2 rad14 strain, hits give high values
How it was run: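 Readout is yeast growth inhibition versus vehicle-treated controls, using a strain with cln2 and rad14 alterations exposed to compound.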

[11] = NCI Yeast Anticancer Drug Screen. Data for the bub3 strain (AID 167); conditions: S. cerevisiae bub3 mutant strain, hits give high values
How it was run: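 Part of a panel of yeast mutants defective in DNA damage repair or cell cycle regulation. Each strain is grown with compound, and inhibition is calculated relative to solvent-treated cultures.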

[12] = at 5.0 µM (retest, dose inferred, filed as 0.5)
[13] = at 50.0 µM (retest, dose inferred, filed as 5.0)

CCCCS(=O)(=O)Nc1ccc(Nc2c3ccccc3nc3ccccc23)c(OC)c1
growth inhibition ([1]; at 1.2 µM): 54%
growth inhibition ([1]; at 3.7 µM): 80% (active)
growth inhibition ([1]; at 11.0 µM): 90% (active)
growth inhibition ([1]; at 33.0 µM): 93% (active)
growth inhibition ([1]; at 100.0 µM): 96% (active)
growth inhibition ([2]; at 1.2 µM): -38%
growth inhibition ([2]; at 3.7 µM): -34%
growth inhibition ([2]; at 11.0 µM): -36%
growth inhibition ([2]; at 33.0 µM): 44%
growth inhibition ([2]; at 100.0 µM): 96% (active)
growth inhibition ([3]; at 1.2 µM): -20%
growth inhibition ([3]; at 3.7 µM): -11%
growth inhibition ([3]; at 11.0 µM): 10%
growth inhibition ([3]; at 33.0 µM): 53%
growth inhibition ([3]; at 100.0 µM): 81% (active)
growth inhibition ([4]; at 1.2 µM): -49%
growth inhibition ([4]; at 3.7 µM): -46%
growth inhibition ([4]; at 11.0 µM): -33%
growth inhibition ([4]; at 33.0 µM): 64%
growth inhibition ([4]; at 100.0 µM): 96% (active)
growth inhibition ([5]; at 1.2 µM): 39%
growth inhibition ([5]; at 3.7 µM): 78% (active)
growth inhibition [5, 12]: 86% (active)
growth inhibition ([5]; at 11.0 µM): 89% (active)
growth inhibition ([5]; at 33.0 µM): 94% (active)
growth inhibition [5, 13]: 98% (active)
growth inhibition ([5]; at 50.0 µM): 45%
growth inhibition ([5]; at 100.0 µM): 96% (active)
growth inhibition ([6]; at 1.2 µM): -29%
growth inhibition ([6]; at 3.7 µM): -9%
growth inhibition [6, 12]: 15%
growth inhibition ([6]; at 11.0 µM): 37%
growth inhibition ([6]; at 33.0 µM): 91% (active)
growth inhibition [6, 13]: 98% (active)
growth inhibition ([6]; at 50.0 µM): 47.5%
growth inhibition ([6]; at 100.0 µM): 98% (active)
growth inhibition ([7]; at 1.2 µM): -31%
growth inhibition ([7]; at 3.7 µM): -25%
growth inhibition ([7]; at 11.0 µM): -9%
growth inhibition ([7]; at 33.0 µM): 79% (active)
growth inhibition ([7]; at 100.0 µM): 96% (active)
growth inhibition [8, 12]: 44%
growth inhibition [8, 13]: 99% (active)
growth inhibition ([8]; at 50.0 µM): 84% (active)
growth inhibition ([9]; at 1.2 µM): 10%
growth inhibition ([9]; at 3.7 µM): 3%
growth inhibition ([9]; at 11.0 µM): 6%
growth inhibition ([9]; at 33.0 µM): 72% (active)
growth inhibition ([9]; at 100.0 µM): 91% (active)
growth inhibition [10, 12]: 25%
growth inhibition [10, 13]: 95% (active)
growth inhibition ([10]; at 50.0 µM): 77% (active)
growth inhibition ([11]; at 1.2 µM): -53%
growth inhibition ([11]; at 3.7 µM): -63%
growth inhibition [11, 12]: 43%
growth inhibition ([11]; at 11.0 µM): -35%
growth inhibition ([11]; at 33.0 µM): 60%
growth inhibition [11, 13]: 96% (active)
growth inhibition ([11]; at 50.0 µM): 76.9% (active)
growth inhibition ([11]; at 100.0 µM): 96% (active)
